Drawing on PubChem BioAssay AID2018 (Sanford-Burnham Center for Chemical Genomics, 2009), this text covers inhibition for 61 molecules.

Screen size: about 1,200 compounds; about 600 (50%) were called active. The set was probably picked from earlier hits. The list shows a part of the results. Potency and affinity values are given separately. Values without a mark were called inactive. Rule as the data show it: active = inhibition above about 42%; inactive = the rest.

The term inhibition denotes the change of the read-out against control, counted positive when it falls.

Sequence of SUMO-conjugating enzyme UBC9 (Homo sapiens) (P63279 whole entry, looked up): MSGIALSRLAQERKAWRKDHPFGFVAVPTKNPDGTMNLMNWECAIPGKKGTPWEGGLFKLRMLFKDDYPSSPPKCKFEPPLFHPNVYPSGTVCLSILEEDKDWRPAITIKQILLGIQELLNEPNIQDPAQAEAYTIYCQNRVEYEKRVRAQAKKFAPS

The test concerns the target SUMO-conjugating enzyme UBC9 (Homo sapiens) (UniProt P63279). The experiment in a line: SUMOylation inhibitor hit validation, confirmation, SUMOylation inhibitor project, biochemical, AlphaScreen (AID 2018). To be noted: AlphaScreen in vitro SUMOylation assay; at 35 µM; hits give high values. In general terms: In Alpha technology, singlet oxygen from a donor bead excites a nearby acceptor bead.
As for `Oc1ccc2ccccc2c1C=Nc1ccc(Cl)cn1`, the inhibition was 26.1%.
The result for `Cc1cccc(NC2=C(NCCO)C(=O)c3ccccc3C2=O)c1` reads 82% (active); that for `CSCC[C@H](NC(=O)Cc1c(C)c2c(cc(C)c3c(C)c(C)oc32)oc1=O)C(=O)O`, 19.6%.
For `NNC(=O)c1oc2nc(-c3cccs3)cc(-c3ccco3)c2c1N` the value was 43.3% (active); for `Cc1ccc(NC(=O)Nc2ccno2)cc1`, -5.1%; for `O=C1C=C(O)CC(c2ccco2)C1` (stereo unspecified), 47.7% (active).
For `O=C(Cc1cc(=O)oc2cc(O)ccc12)NCC1CCC(C(=O)O)CC1` (stereo unspecified), the inhibition is 6%.
The result for `Cc1c(CC(=O)O)c(=O)oc2c(C)c(OCc3ccccc3Br)ccc12` reads 85.8% (active).
The result for `CCOC(=O)C1CCCN(c2cc(NCCCO)c([N+](=O)[O-])c3nonc23)C1` (stereo unspecified) reads -6.6%; that for `CCOC(=O)CCc1c(C)c(C#N)c2[nH]c3ccccc3n2c1=O`, 73.9% (active); that for `COc1ccc2c(c1)c(=O)oc1c(C)c(OCc3ccc(C(=O)O)cc3)ccc12`, 65.5% (active).
For `COc1cc(CNc2ccc(O)cc2)cc(Br)c1OCc1ccccc1` the value was 89.1% (active); for `COc1ccc(C(=O)Nc2nc3c(s2)Cc2cc(OC)ccc2-3)cc1`, 59.7% (active); for `Cc1cc(NC(=O)CSc2nnc(Nc3ccccc3C)s2)no1`, 25.7%.
For the molecule `Cc1oc2c(c1C(=O)O)C(=O)c1ccccc1C2=O`, the inhibition is 86.7% (active).
For `Oc1ccc(N=Cc2ccc(OCc3ccccc3)cc2)cc1` the value was 25.2%; for `Fc1ccc(NC(=S)Nc2cccc3ccccc23)cc1F`, -4.6%; for `Cc1[nH][nH]c(=O)c1C(c1c(C)[nH][nH]c1=O)c1cn(Cc2ccc(F)cc2)c2ccccc12`, 50.9% (active).
For `c1ccc(Nc2ccccc2Nc2ccccn2)nc1` the value was -1.2%; for `S=C(NCc1ccc2c(c1)OCO2)Nc1ccc2nsnc2c1`, 25.4%.
For `C=CCOC(=O)C(C#N)c1nc2ccccc2nc1N1CCN(Cc2ccccc2)CC1` (stereo unspecified) the value was 22.9%.
`Oc1ccc(C=Nc2cccc3ccccc23)c(O)c1`: the inhibition is 42.8% (active).
Turning to `COc1ccc2nc3cccc(OC)c3nc2c1`, the inhibition is -22.2%.
The result for `CN(C)c1cccc2c(S(=O)(=O)Nc3ccccn3)cccc12` reads 69.7% (active).
`Nc1ccc(Br)c2cccnc12`: the inhibition is 49% (active).
The result for `COC(=O)c1scc(C)c1NC(=O)C(Cl)c1ccccc1` (stereo unspecified) reads -8.2%; that for `CCOc1cc(CNc2cccc3ccccc23)cc(Br)c1OCC(=O)NC(C)(C)C`, -1.9%.
For `O=C(NC(=S)Nc1cccc2c(O)cccc12)c1ccccc1[N+](=O)[O-]` the value was 16.6%.
As to `CC(=O)Oc1c(/C=C(\C#N)C(N)=O)[nH]c2ccccc12`, the inhibition was 21.9%.
The result for `CC1=CC(C)(C)N2C(=O)C(=Nc3ccc(O)cc3)c3cccc1c32` reads 95.8% (active); that for `O=C(NCc1ccccc1)c1ccc2nc(-c3ccco3)c(-c3ccco3)nc2c1`, 65.7% (active); that for `Cc1[nH][nH]c(=O)c1C(c1ccc(-c2ccc(Cl)cc2)o1)c1c(C)[nH][nH]c1=O`, 66.7% (active).
For `Cc1ccc(C(=O)NC(C)c2nc3ccccc3n2CC(=O)Nc2c(C)cc(C)cc2C)cc1` (stereo unspecified) the value was 5.3%.
For `COc1ccc(-c2ccc(C(c3c(C)[nH][nH]c3=O)c3c(C)[nH][nH]c3=O)o2)c([N+](=O)[O-])c1`, the inhibition was 73.1% (active).
With `CC(C)(C)c1cc[n+](C2=C([O-])c3ccccc3C(=O)/C2=N\S(=O)(=O)c2cccs2)cc1`, the inhibition is 90.8% (active).
In the case of `Cc1[nH][nH]c(=O)c1C(c1c(C)[nH][nH]c1=O)c1cn(C)c2ccccc12`, the inhibition was 102% (active).
For `COc1cc(OC)c(C2Nc3cccc4cccc(c34)N2)c(OC)c1` the value was 91.3% (active); for `O=C(Nc1ccc(-n2nncc2-c2ccco2)cc1)c1cc2ccccc2oc1=O`, 35.2%.
`COc1ccc2oc(=O)c(/C(C)=N/NC(=O)c3ccncc3)cc2c1`: the inhibition was 7.3%.
The result for `CC(NC(=O)Nc1ccc(O)cc1)(C(F)(F)F)C(F)(F)F` reads 1.3%; that for `CCN1C(=O)c2cccc3c(N)ccc1c23`, 50% (active).
For `C=CCn1c(N)c(C(=O)Nc2cccc(C)c2)c2nc3ccccc3nc21` the value was 8.9%.
The result for `O=c1c2cc(N3CCOCC3)ccc2[nH]c(=S)n1Cc1ccccn1` reads 2.9%.
Consider `COc1ccc(C2C3=C(CCCC3=O)Nc3c(-c4ccccc4)c(C)nn32)cc1` (stereo unspecified), for which the inhibition was 4.2%.
The result for `S=C(Nc1ccc2nsnc2c1)NC1CCCCC1` reads 95.3% (active); that for `Cc1cccc(NC(=S)Nc2cccc3ccccc23)c1`, 19%; that for `Cc1ccc(C)c(S(=O)(=O)c2c(N)n(/N=C/c3ccco3)c3nc4ccccc4nc23)c1`, 23%.
The result for `O=C(Nc1cccc2ccccc12)N1CCc2ccccc2C1` reads 13.1%; that for `CCOC(=O)c1c(C)oc2c1c(C=NCCO)c(O)c1ccccc12`, 99.7% (active); that for `Cc1nnc(Sc2cc(NCCO)c([N+](=O)[O-])c3nonc23)s1`, 24.5%.
The result for `CC1=NN(c2ccccc2)C(=O)/C1=C/c1cccs1` reads 40.6%; that for `O=C1C=C(N2CCOCC2)c2ccccc2C1=O`, 102% (active); that for `CN(CCO)c1nc(N)c2c(N)nc3c(c2c1C#N)CC(=O)N3C1CCCC1`, 29.5%.
Take `CCC(NC(=O)Nc1ccc(O)cc1)(C(F)(F)F)C(F)(F)F`: the inhibition is -10.3%.
For `COc1ccccc1C(=O)Nc1sc2c(c1C(=O)NCc1ccco1)CCCC2` the value was 35.7%; for `Cc1cccc(/C=N/NC(=O)C(C)Nc2cccc3ccccc23)n1` (stereo unspecified), -0.7%.
As for `CC(=O)c1sc2nc(-c3ccco3)ccc2c1N`, the inhibition was 40%.
With `CCCCN(C)S(=O)(=O)c1cc(Br)cc2c1N(C(=O)C1CC1)CC2`, the inhibition is -3.7%.
The result for `Cc1cccn2c(=O)c3cc(S(=O)(=O)c4ccc(F)cc4)c(=N)n(Cc4ccco4)c3nc12` reads 7.6%; that for `O=S(=O)(Nc1cc2nc3ccccc3nc2n1Cc1ccccc1)c1ccc(Cl)cc1`, 102% (active); that for `O=C(CSc1nnc(SCc2ccccc2)s1)N/N=C/C=C\c1ccco1`, 65% (active).
